Targets with a hit are over-represented here; the source holds about 8,800 in all. About 0.5% of all pairs of compound and target were hits. A number with no mark means an inactive call.
How the values were obtained:
Assay in all cases: log2 fold change, soluble protein after heating vs DMSO (PISA); higher = thermal stabilisation; K562 lysate, 10 uM; active = over 0.2 and 3.5 SD of the protein, either way, in both replicates (recomputed)
[1] = compound: C#Cc1cccc(Nc2ncnc3cc(OCCOC)c(OCCOC)cc23)c1 [erlotinib]
In short: (§1)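 Quantification was by TMTpro 16plex LC-MS/MS with equalised channel sums, applied to the supernatant after 21,000xg for 90 min. Samples were crude K562 extract at 1 mg/mL protein in PBS pH 7.4 with 1 mM MgCl2, treated with 10 μM compound for 30 min, heated for 3 min across 48°C-58°C, pooled and brought to 0.5% NP-40 at 4°C. Values are log-two fold changes in thermal stability relative to solvent controls, from duplicates.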

[2] = compound: C/C(=N\NC(=O)C1=CC(=CC=C1)S(=O)(=O)N2CCOCC2)/C3=C(C=CC(=C3)Cl)O
In short: as §1

[3] = compound: C1=CC(=CC=C1C2=NC3=C(N2)C=C(C=C3)C(=O)N)OC4=CC=C(C=C4)Cl
In short: as §1

[4] = compound: C1=CC2=C(C=CC(=C2)/C=C\3/C(=O)NC(=NCC4=CC=CS4)S3)N=C1
In short: as §1

[5] = compound: C1=CC2=NC=CN=C2C=C1/C=C/3\C(=O)NC(=O)S3
In short: as §1

[6] = compound: C1=CC=C(C=C1)C2=NC(=C(N2)C3=CC=NC=C3)C4=CC(=C(C=C4)Cl)O
In short: as §1

[7] = compound: C1=CC=C2C(=C1)C3=NNC4=CC=CC(=C43)C2=O
In short: as §1

[8] = compound: C1CCN(C1)C(=O)NC2=CC=CC(=C2)NC3=NC=C(C(=N3)NCCC4=CN=CN4)Br
In short: as §1

[9] = compound: C1CN(CCC1(CC2=CC=C(C=C2)Cl)N)C3=NC=NC4=C3C=CN4
In short: as §1

[10] = compound: C1COCCN1CCN2C3=CC=CC=C3N=C2NC(=O)C4=CC(=CC=C4)[N+](=O)[O-] [IRAK-1-4 Inhibitor I]
In short: as §1

UniProt Q9H7B4, sequence (Q9H7B4 whole entry, looked up): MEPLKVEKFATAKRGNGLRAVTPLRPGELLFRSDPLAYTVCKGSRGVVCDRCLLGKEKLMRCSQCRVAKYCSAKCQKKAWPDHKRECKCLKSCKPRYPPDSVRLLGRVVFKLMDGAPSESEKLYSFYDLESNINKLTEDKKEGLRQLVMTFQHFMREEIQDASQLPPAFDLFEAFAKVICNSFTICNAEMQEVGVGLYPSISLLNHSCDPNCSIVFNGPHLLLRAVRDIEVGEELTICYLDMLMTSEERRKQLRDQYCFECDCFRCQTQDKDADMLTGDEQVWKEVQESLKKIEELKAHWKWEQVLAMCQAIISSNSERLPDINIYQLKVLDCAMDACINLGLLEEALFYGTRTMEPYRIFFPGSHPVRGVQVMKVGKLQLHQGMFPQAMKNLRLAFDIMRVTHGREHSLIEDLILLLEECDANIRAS
UniProt Q96JI7, sequence (Q96JI7 whole entry, looked up): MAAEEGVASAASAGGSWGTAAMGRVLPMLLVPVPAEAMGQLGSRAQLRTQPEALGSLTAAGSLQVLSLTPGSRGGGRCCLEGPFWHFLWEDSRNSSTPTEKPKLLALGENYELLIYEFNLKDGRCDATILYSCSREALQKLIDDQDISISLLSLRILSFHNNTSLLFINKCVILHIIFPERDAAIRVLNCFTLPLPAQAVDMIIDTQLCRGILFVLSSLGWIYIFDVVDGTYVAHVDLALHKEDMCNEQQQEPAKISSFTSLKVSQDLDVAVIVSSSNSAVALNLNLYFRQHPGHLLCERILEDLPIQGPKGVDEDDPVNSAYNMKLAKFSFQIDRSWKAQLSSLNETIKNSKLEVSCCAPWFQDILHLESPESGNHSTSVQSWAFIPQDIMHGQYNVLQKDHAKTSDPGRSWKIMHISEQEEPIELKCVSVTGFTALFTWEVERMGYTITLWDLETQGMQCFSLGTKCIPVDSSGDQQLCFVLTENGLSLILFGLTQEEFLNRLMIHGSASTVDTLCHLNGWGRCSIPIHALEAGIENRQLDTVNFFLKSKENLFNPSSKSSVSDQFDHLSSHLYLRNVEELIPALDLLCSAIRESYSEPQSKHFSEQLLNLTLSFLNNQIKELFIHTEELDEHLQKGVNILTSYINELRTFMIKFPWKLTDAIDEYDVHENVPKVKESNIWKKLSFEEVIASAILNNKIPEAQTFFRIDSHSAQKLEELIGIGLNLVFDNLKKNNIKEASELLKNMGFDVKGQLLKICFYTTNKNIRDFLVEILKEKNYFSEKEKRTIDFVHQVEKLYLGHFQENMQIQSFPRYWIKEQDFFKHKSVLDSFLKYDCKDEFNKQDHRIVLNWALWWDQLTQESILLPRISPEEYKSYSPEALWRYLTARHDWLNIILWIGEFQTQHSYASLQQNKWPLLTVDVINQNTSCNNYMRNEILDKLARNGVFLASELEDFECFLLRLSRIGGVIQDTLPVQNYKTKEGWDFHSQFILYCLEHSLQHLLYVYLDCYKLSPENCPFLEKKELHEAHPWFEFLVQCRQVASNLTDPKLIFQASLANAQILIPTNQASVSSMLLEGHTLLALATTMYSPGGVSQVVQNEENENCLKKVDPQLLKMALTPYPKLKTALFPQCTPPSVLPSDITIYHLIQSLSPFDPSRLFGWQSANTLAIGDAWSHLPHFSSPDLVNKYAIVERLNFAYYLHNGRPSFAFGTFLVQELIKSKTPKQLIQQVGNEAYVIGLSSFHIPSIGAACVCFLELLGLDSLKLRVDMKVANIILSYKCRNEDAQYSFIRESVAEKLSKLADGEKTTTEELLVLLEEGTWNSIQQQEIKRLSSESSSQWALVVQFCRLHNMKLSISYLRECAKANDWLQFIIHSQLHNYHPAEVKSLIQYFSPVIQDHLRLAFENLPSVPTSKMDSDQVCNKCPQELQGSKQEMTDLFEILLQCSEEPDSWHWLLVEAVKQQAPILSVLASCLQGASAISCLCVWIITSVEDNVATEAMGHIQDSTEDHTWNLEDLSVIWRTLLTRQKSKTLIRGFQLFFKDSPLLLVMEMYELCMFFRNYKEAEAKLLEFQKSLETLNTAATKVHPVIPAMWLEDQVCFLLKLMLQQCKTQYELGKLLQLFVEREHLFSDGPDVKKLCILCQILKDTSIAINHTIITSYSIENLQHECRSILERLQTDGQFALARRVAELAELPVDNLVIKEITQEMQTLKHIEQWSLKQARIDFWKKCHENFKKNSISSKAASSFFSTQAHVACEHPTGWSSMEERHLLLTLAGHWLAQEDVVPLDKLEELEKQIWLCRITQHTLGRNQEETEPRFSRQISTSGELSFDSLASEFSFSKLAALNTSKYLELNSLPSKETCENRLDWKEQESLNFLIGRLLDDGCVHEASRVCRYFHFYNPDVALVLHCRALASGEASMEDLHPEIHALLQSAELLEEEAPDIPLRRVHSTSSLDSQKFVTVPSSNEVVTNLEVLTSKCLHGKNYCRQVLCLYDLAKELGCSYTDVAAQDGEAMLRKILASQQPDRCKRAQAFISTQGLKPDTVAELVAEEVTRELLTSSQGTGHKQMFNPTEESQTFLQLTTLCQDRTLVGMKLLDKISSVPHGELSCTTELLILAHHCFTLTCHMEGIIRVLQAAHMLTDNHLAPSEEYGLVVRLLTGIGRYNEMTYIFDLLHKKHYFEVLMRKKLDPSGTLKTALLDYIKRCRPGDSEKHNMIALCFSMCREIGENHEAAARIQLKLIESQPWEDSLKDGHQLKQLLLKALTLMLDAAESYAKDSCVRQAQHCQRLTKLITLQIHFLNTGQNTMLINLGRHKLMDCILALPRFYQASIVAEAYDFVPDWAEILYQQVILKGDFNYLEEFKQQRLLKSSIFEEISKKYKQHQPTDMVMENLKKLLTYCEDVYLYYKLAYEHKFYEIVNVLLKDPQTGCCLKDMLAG
UniProt P10124, sequence (P10124 whole entry, looked up): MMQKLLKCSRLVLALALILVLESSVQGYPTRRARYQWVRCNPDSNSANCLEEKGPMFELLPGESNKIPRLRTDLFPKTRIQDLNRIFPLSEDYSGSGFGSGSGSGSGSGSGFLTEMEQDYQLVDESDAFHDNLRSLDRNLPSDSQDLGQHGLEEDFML
UniProt Q9H2V7, sequence (Q9H2V7 whole entry, looked up): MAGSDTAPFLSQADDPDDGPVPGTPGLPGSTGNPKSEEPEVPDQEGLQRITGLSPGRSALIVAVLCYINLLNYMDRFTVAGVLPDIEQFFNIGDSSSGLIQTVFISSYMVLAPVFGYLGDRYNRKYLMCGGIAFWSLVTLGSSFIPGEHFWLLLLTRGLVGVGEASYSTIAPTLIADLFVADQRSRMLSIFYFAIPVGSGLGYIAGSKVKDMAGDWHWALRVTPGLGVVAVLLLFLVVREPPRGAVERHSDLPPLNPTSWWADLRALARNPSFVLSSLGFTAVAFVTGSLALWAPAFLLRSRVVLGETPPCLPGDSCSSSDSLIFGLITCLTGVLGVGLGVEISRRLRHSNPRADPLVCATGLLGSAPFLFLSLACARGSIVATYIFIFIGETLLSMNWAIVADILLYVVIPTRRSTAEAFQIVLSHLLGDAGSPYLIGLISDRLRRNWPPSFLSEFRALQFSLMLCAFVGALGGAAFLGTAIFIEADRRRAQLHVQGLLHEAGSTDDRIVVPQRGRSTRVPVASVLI
UniProt Q9H668, sequence (Q9H668 whole entry, looked up): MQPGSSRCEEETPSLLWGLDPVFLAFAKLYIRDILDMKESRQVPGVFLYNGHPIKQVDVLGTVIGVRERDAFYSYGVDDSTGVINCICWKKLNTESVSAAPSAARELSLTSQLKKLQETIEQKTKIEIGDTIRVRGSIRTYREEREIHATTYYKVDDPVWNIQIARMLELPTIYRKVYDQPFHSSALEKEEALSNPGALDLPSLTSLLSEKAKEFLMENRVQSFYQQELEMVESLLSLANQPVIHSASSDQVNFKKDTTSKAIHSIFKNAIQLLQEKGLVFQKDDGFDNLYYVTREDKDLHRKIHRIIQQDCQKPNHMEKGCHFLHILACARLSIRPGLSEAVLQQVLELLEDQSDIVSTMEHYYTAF
UniProt Q16594, sequence (Q16594 whole entry, looked up): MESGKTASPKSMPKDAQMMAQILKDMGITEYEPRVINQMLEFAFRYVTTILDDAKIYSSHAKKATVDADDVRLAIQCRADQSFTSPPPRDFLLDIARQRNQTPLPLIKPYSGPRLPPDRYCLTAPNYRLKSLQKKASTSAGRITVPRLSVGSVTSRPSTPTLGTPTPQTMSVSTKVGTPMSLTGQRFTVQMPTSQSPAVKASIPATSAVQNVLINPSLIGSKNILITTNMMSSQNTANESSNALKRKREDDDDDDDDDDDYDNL
UniProt Q16563, sequence (Q16563 whole entry, looked up): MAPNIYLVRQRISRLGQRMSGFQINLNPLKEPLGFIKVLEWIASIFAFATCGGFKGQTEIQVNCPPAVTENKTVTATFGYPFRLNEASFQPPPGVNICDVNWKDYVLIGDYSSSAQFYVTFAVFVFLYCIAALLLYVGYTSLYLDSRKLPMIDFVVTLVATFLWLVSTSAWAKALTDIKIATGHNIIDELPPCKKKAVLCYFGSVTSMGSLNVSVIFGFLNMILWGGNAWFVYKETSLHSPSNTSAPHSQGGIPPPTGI
UniProt O43808, sequence (O43808 whole entry, looked up): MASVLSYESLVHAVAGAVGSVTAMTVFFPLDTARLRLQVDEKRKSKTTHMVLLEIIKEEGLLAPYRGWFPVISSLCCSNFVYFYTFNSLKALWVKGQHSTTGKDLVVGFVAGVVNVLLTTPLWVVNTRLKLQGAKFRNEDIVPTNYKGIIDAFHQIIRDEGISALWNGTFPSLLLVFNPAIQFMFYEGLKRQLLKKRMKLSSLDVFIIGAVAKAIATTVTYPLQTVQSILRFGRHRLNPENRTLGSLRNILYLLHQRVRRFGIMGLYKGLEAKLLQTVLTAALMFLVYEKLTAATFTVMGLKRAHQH
UniProt P35270, sequence (P35270 whole entry, looked up): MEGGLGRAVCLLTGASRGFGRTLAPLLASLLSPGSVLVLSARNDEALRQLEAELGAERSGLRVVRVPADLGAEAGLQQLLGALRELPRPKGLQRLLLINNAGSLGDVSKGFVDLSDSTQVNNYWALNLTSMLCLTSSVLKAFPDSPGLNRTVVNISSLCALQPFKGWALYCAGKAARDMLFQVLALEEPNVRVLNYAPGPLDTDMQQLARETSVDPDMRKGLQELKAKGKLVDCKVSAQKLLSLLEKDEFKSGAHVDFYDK

| Target | log2 fold change [1] | log2 fold change [2] | log2 fold change [3] | log2 fold change [4] | log2 fold change [5] | log2 fold change [6] | log2 fold change [7] | log2 fold change [8] | log2 fold change [9] | log2 fold change [10] |
| --- | --- | --- | --- | --- | --- | --- | --- | --- | --- | --- |
| SLC25A17 (UniProt O43808) | 0.035 | 0.057 | 0.061 | 0.014 | -0.015 | 0.012 | -0.021 | 0.012 | 0.03 | 0.056 |
| SMYD3 (UniProt Q9H7B4) | 0.094 | 0.104 | 0.009 | -0.036 | 0.064 | -0.021 | -0.036 | -0.022 | -0.038 | 0.001 |
| TADA3 (UniProt O75528) | 0.02 | -0.046 | 0.032 | -0.073 | -0.04 | 0.048 | 0.009 | -0.058 | 0.053 | 0.018 |
| SLC30A9 (UniProt Q6PML9) | -0.023 | 0.039 | -0.17 | -0.079 | 0.017 | -0.012 | -0.023 | -0.056 | 0.1 | -0.005 |
| SULT1A1 (UniProt P50225) | -0.045 | 0.08 | -0.014 | 0.069 | 0.048 | -0.011 | -0.061 | -0.026 | 0.018 | -0.04 |
| SMTN isoform 6 (UniProt P53814) | -0.033 | 0.081 | -0.01 | 0.035 | 0.006 | 0.021 | 0.005 | -0.018 | 0.015 | 0.058 |
| STOML2 (UniProt Q9UJZ1) | -0.021 | 0.018 | 0.04 | -0.049 | 0.037 | 0.012 | -0.063 | 0.023 | 0.027 | 0.036 |
| SMC6 (UniProt Q96SB8) | 0.02 | 0.038 | -0.03 | -0.002 | -0.009 | 0.019 | -0.055 | -0.031 | 0.03 | 0.01 |
| SPNS1 (UniProt Q9H2V7) | 0.015 | -0.043 | -0.02 | 0.043 | -0.031 | 0.029 | -0.063 | 0 | 0.044 | 0.032 |
| SMG5 (UniProt Q9UPR3) | -0.037 | -0.038 | 0.028 | -0.008 | -0.012 | -0.074 | -0.035 | -0.004 | -0.043 | 0.007 |
| SYNE2 isoform 2 (UniProt Q8WXH0) | -0.09 | -0.069 | -0.023 | -0.156 | -0.04 | -0.015 | -0.146 | -0.064 | 0.037 | 0.127 |
| SQLE (UniProt Q14534) | -0.025 | 0.056 | 0.019 | -0.03 | -0.028 | 0.007 | 0.074 | -0.019 | -0.084 | 0.023 |
| SLC26A6 (UniProt Q9BXS9) | -0.04 | -0.117 | 0.024 | -0.018 | -0.044 | 0.032 | -0.114 | -0.13 | 0.087 | -0.062 |
| SYPL1 (UniProt Q16563) | 0.026 | -0.017 | -0.014 | 0.016 | 0.04 | 0.025 | 0.002 | 0.014 | 0.002 | 0.032 |
| SPG11 (UniProt Q96JI7) | 0.05 | 0.033 | 0.005 | -0.012 | 0.333 | 0.076 | 0.025 | -0.016 | 0.019 | 0.023 |
| TARBP2 (UniProt Q15633) | 0.03 | -0.095 | -0.066 | -0.026 | 0.007 | 0.027 | -0.029 | 0.012 | -0.002 | 0.011 |
| SLU7 (UniProt O95391) | -0.02 | -0.086 | -0.021 | 0.09 | -0.026 | 0.021 | 0.036 | -0.096 | -0.041 | -0.07 |
| SPR (UniProt P35270) | -0.027 | 0.014 | -0.021 | 0.056 | 0.049 | 1.04 (active) | 0.013 | 0.008 | -0.041 | 0.049 |
| STK39 (UniProt Q9UEW8) | 0.006 | 0.08 | -0.001 | -0.014 | -0.03 | 0 | -0.133 | -0.004 | -0.013 | -0.003 |
| SHC1 isoform 6 (UniProt P29353) | 0.029 | -0.024 | 0.05 | 0.035 | 0.04 | 0.011 | -0.043 | -0.005 | 0.001 | 0.012 |
| SPPL2A (UniProt Q8TCT8) | 0.005 | -0.007 | 0.118 | -0.104 | -0.011 | -0.07 | -0.141 | -0.082 | -0.644 (active) | 0.014 |
| STK25 (UniProt O00506) | 0.037 | -0.04 | -0.038 | 0.021 | 0.012 | 0.031 | 0.317 (active) | 0.052 | -0.022 | -0.001 |
| TAF9 (UniProt Q16594) | 0.022 | 0.009 | 0.081 | 0.056 | 0.002 | 0.013 | -0.052 | -0.08 | 0.084 | 0.032 |
| STN1 (UniProt Q9H668) | -0.126 | 0.049 | 0.142 | 0.075 | -0.098 | 0.019 | -0.061 | -0.045 | 0.043 | 0.034 |
| TAPT1 (UniProt Q6NXT6) | 0 | -0.092 | 0.068 | -0.038 | -0.001 | -0.059 | -0.039 | -0.059 | 0.01 | 0.002 |
| SPAG5 (UniProt Q96R06) | 0.013 | 0.012 | -0.054 | 0.003 | -0.008 | 0.014 | 0.018 | -0.009 | -0.011 | 0 |
| SLC7A5 (UniProt Q01650) | 0.001 | -0.009 | -0.029 | -0.015 | 0.02 | 0.007 | -0.008 | 0.019 | -0.006 | 0.021 |
| SRGN (UniProt P10124) | -0.034 | 0.023 | 0.051 | -0.019 | 0.05 | 0.051 | -0.069 | 0.065 | -0.139 | 0.013 |
| SLC25A38 (UniProt Q96DW6) | -0.077 | -0.117 | -0.024 | -0.049 | -0.086 | -0.114 | -0.092 | -0.023 | -0.07 | -0.052 |
